# Measured values from PubChem BioAssay AID651919 (Sanford-Burnham Center for Chemical Genomics, 2012).
# “And” between values parts separate entries of the source, which are not always exact repeats. Identical values can stand only once.
# Molecular target: C-X-C chemokine receptor type 5 (Homo sapiens) (UniProt P32302)
# Assay: CXCR6 and CXCR5 receptor antagonist panel, profiling panel, selectivity assay for CXCR6 antagonist project, cell-based, CHO-K1 PathHunter beta-arrestin, luminescence, set 4 (AID 651919)
# Conditions: run 1, at 79 µM (top of the series)
row,SMILES,inhibition
1,COc1cc(C(=O)NC2CC3CCCC(C2)N3CC(=O)Nc2ccc(Cl)cc2)cc(OC)c1OC (centres undefined),-11.9%
2,COc1ccc(CN2C3CCCC2CC(NC(=O)c2cc(OC)c(OC)c(OC)c2)C3)cc1 (centres undefined),37%
3,COc1cc(C(=O)NC2CC3CCCC(C2)N3CC(=O)Nc2ccc(F)cc2)cc(OC)c1OC (centres undefined),1.06%
4,COc1ccccc1NC(=O)CN1C2CCCC1CC(NC(=O)c1cc(OC)c(OC)c(OC)c1)C2 (centres undefined),10.1%
5,COc1cc(OC)cc(C(=O)NC2CC3CCCC(C2)N3CC(=O)Nc2ccccc2)c1 (centres undefined),37.4%
6,COc1cc(OC)cc(C(=O)NC2CC3CCCC(C2)N3CC(=O)Nc2ccc(F)cc2)c1 (centres undefined),32.4%
7,COc1cc(C(=O)NC2CC3CCCC(C2)N3CC(=O)Nc2ccccc2)cc(OC)c1OC (centres undefined),8.6% and 15.6%
8,O=C(CN1C2CCCC1CC(NC(=O)c1ccc3c(c1)OCO3)C2)Nc1ccc(Cl)cc1 (centres undefined),44.8%
9,COc1ccc(NC(=O)CN2C3CCCC2CC(NC(=O)c2cc(OC)c(OC)c(OC)c2)C3)cc1 (centres undefined),-6.42%
10,COc1ccc(C(=O)NC2CC3CCCC(C2)N3CC(=O)Nc2ccccc2)cc1OC (centres undefined),16.5%
11,COc1ccc(NC(=O)CN2C3CCCC2CC(NC(=O)c2cccc(OC)c2)C3)cc1 (centres undefined),8.8%
12,O=C(CN1C2CCCC1CC(NC(=O)c1ccc3c(c1)OCO3)C2)Nc1ccccc1 (centres undefined),27.8%
13,COc1ccc(NC(=O)CN2C3CCCC2CC(NC(=O)c2ccc(OC)c(OC)c2)C3)cc1 (centres undefined),-3.99%
14,O=C(CN1C2CCCC1CC(NC(=O)c1ccc3c(c1)OCO3)C2)Nc1ccc(F)cc1 (centres undefined),6.87%
15,COc1cccc(C(=O)NC2CC3CCCC(C2)N3CC(=O)Nc2ccc(C)cc2)c1 (centres undefined),44.1%
16,COc1ccc(C(=O)NC2CC3CCCC(C2)N3CC(=O)Nc2ccc(Cl)cc2)cc1 (centres undefined),34.5%
17,COc1ccc(NC(=O)CN2C3CCCC2CC(NC(=O)c2cc(OC)cc(OC)c2)C3)cc1 (centres undefined),22.9%

row,SMILES,inhibition
1,COc1cccc(C(=O)NC2CC3CCCC(C2)N3CC(=O)Nc2ccc(Cl)cc2)c1 (centres undefined),-2.39%
2,COc1cc(OC)cc(C(=O)NC2CC3CCCC(C2)N3CC(=O)Nc2ccc(C)cc2)c1 (centres undefined),8.41%
3,COc1ccc(C(=O)NC2CC3CCCC(C2)N3CC(=O)Nc2ccc(C)cc2)cc1 (centres undefined),22.2%
4,O=C(CN1C2CCCC1CC(NC(=O)c1ccccc1)C2)Nc1ccccc1 (centres undefined),8.48%
5,COc1cccc(C(=O)NC2CC3CCCC(C2)N3CC(=O)Nc2ccc(F)cc2)c1 (centres undefined),-4.11%
6,Cc1ccc(NC(=O)CN2C3CCCC2CC(NC(=O)c2ccc4c(c2)OCO4)C3)cc1 (centres undefined),42%
7,COc1cccc(C(=O)NC2CC3CCCC(C2)N3CC(=O)Nc2ccccc2)c1 (centres undefined),10.5%
8,COc1ccc(C(=O)NC2CC3CCCC(C2)N3CC(=O)Nc2ccccc2)cc1 (centres undefined),3.68%
9,COc1cc(OC)cc(C(=O)NC2CC3CCCC(C2)N3CC(=O)Nc2ccc(Cl)cc2)c1 (centres undefined),22.6%
10,COc1ccc(C(=O)NC2CC3CCCC(C2)N3CC(=O)Nc2ccc(Cl)cc2)cc1OC (centres undefined),0.551%
11,COc1cc(C(=O)NC2CC3CCCC(C2)N3CC(=O)Nc2ccc(C)cc2)cc(OC)c1OC (centres undefined),2.28%
12,COc1ccc(C(=O)NC2CC3CCCC(C2)N3CC(=O)Nc2ccc(C)cc2)cc1OC (centres undefined),22.7%
13,COc1ccc(NC(=O)CN2C3CCCC2CC(NC(=O)c2ccc4c(c2)OCO4)C3)cc1 (centres undefined),21%
14,COc1ccc(NC(=O)CN2C3CCCC2CC(NC(=O)c2ccc(OC)cc2)C3)cc1 (centres undefined),-6.48%
15,COc1ccc(C(=O)NC2CC3CCCC(C2)N3CC(=O)Nc2ccc(F)cc2)cc1OC (centres undefined),1.06%
16,COc1cc(C(=O)NC2CC3CCCC(C2)N3CC(=O)Nc2ccccc2Cl)cc(OC)c1OC (centres undefined),29.2% and 16%
17,COc1ccc(C(=O)NC2CC3CCCC(C2)N3CC(=O)Nc2ccc(F)cc2)cc1 (centres undefined),-9.29%
